Experimental data: PubChem BioAssay (EPA / NIEHS)
The source made the active and inactive calls. The calls were made as follows: active = hit-call score of the fitted dose curve at least 0.9, where 1 is the maximum; inactive = score below 0.9.

experiment: ATG_BRE_CIS: Attagene CIS-FACTORIAL HepG2 Assay for human Bone Morphogenetic Protein (BMP) Response Element (BRE) (AID 2282933); settings: HepG2 BMP response element reporter, Attagene transcription factor profiling; actives raise or lower the signal
Experimental: ATG_CIS is a cell-based, multiplexed-readout assay that uses HepG2, a human liver cell line, with measurements taken at 24 hours after chemical dosing in a 24-well plate.ATG_BRE_CIS is one of 52 assay component(s) measured or calculated from the ATG_CIS assay. It is designed to make measurements of mRNA induction, a form of inducible reporter, as detected with fluorescence intensity signals by Reverse transcription polymerase chain reaction (RT-PCR) and Capillary electrophoresis technology.Data from the assay component ATG_BRE_CIS was analyzed into 1 assay endpoint. This assay endpoint, ATG_BRE_CIS, was analyzed with bidirectional fitting relative to DMSO as the negative control and baseline of activity. Using a type of inducible reporter, measures of mRNA for gain or loss-of-signal activity can be used to understand the reporter gene at the transcription factor-level as they relate to the gene SMAD1. Furthermore, this assay endpoint can be referred to as a primary readout, because this assay has produced multiple assay endpoints where this one serves a reporter gene function. To generalize the intended target to other relatable targets, this assay endpoint is annotated to the dna binding intended target family, where the subfamily is Smad protein.
Human liver HepG2 cells are transiently transfected with multiple reporter transcription units (MRTUs) in 6-well plates using FuGene 6 reagent (Roche; 3 ml FuGene/1 mg DNA). The MRTU constructs are regulated by a cis-regulating element (promoter). […] A major difference between the CIS and TRANS system is that in CIS activities of endogenous TFs are measured, whereas the TRANS assay evaluates changes in activities of exogenous, chimeric NR-Gal4 proteins. […] At the end of 24 hour incubation, total RNA was isolated using TriZol reagent (Invitrogen). The isolated RNA is then reverse-transcribed using oligo(dT) primer and Mo-MLV reverse transcriptase (Invitrogen) with DNAse I (Ambion) treatment for 30 min. The one-tenth of the produced cDNA was amplified by PCR using Taq DNA polymerase (Invitrogen) and two reporter sequence-specific primers. The PCR products were fluorescently labeled by primer extension with 6-arboxyfluorescein (6-FAM) 5'-labeled reporter sequence-specific primer (2 min at 95 C, 20 s at 68 C and 10 min at 72 C) and these products were digested with 5U of HpaI (New England Biolabs) for 2h at 37 C. The fragments were purified using Qiaquick PCR columns (Qiagen), analyzed on an ABI 3130xL genetic analyzer (Applied Biosystems) with peak positions identified by using a set of X-rhodamine (ROX)-labeled MapMarker1000 molecular weight standards (BioVentures). The raw capillary electrophoresis data was processed using Attagraph software (Attagene).

Row | Structure (SMILES) | outcome | AC50
1 | C[C@]12CC[C@H]3C(=CCc4cc(O)ccc43)[C@@H]1CCC2=O | inactive | 
2 | N#Cc1ccccc1O | inactive | 
3 | O=C(c1ccccc1)c1ccc(O)cc1O | inactive | 
4 | O=C1c2ccccc2C(=O)c2c(Cl)cccc21 | inactive | 
5 | CCOCOCC | inactive | 
6 | CCOC(C=C(C)CCC=C(C)C)OCC | inactive | 
7 | CC(O)C#CC(C)O (stereo not given) |  | 182 µM (active)
8 | CC(C)(C)c1cc(CCC(=O)OCC(COC(=O)CCc2cc(C(C)(C)C)c(O)c(C(C)(C)C)c2)(COC(=O)CCc2cc(C(C)(C)C)c(O)c(C(C)(C)C)c2)COC(=O)CCc2cc(C(C)(C)C)c(O)c(C(C)(C)C)c2)cc(C(C)(C)C)c1O | inactive | 
9 | F[Si-2](F)(F)(F)(F)F | inactive | 
10 | CCN(CC)c1ccc2c(c1)Oc1cc(N(CC)CC)ccc1C21OC(=O)c2ccccc21 | inactive | 
11 | C=CC(=O)OCC(F)(F)C(F)(F)C(F)(F)COC(=O)C=C | inactive | 
12 | CC(=O)CCC(C)C | inactive | 
13 | NS(=O)(=O)C(F)(F)C(F)(F)C(F)(F)C(F)(F)C(F)(F)C(F)(F)F | inactive | 
14 | O=S(=O)(Cl)C(F)(F)C(F)(F)C(F)(F)C(F)(F)C(F)(F)C(F)(F)C(F)(F)C(F)(F)F | inactive | 
15 | OCC(O)CC(F)(F)C(F)(F)C(F)(F)C(F)(F)F (stereo not given) | inactive | 
16 | NC(=O)C(F)(F)C(F)(F)C(F)(F)C(F)(F)C(F)(F)C(F)(F)C(F)(F)F | inactive | 
17 | C=C(C)CCCC | inactive | 
18 | NCC(F)(F)C(F)(F)C(F)(F)C(F)(F)C(F)(F)C(F)(F)C(F)(F)C(F)(F)F | inactive | 
19 | NC(O)(C(F)(F)F)C(F)(F)F | inactive | 
20 | CC(=O)c1ccccc1N | inactive | 

Row | Structure (SMILES) | outcome | AC50
21 | NC(=O)C(F)(F)C(F)(F)C(F)(F)C(F)F | inactive | 
22 | Cc1cnccn1 | inactive | 
23 | C=CC(=O)OCC(F)(F)C(F)(F)C(F)(F)C(F)(F)C(F)(F)C(F)(F)C(F)(F)C(F)F | inactive | 
24 | Cc1ccc(O)c(-n2nc3ccccc3n2)c1 | inactive | 
25 | CCN(CC)c1ccc(C=O)cc1 | inactive | 
26 | N#CCCOCCC#N | inactive | 
27 | CCC(C)CO (stereo not given) | inactive | 
28 | COC(F)(C(F)F)C(F)(F)F (stereo not given) | inactive | 
29 | C#CC(O)CCC (stereo not given) | inactive | 
30 | CCn1c2ccccc2c2ccccc21 |  | 159 µM (active)
31 | CCCCC(CC)COC(=O)c1ccc(N(C)C)cc1 (stereo not given) |  | 46.7 µM (active)
32 | CN(N=O)C(=O)N[C@@H]1[C@@H](O)[C@H](O)[C@@H](CO)O[C@@H]1O | inactive | 
33 | NC(=O)C(F)(F)C(F)(F)C(F)(F)C(F)(F)C(N)=O | inactive | 
34 | O=C(O)C(F)(F)C(F)(F)C(F)(F)OC(F)(C(F)(F)F)C(F)(F)F | inactive | 
35 | CCCCCCCCCCCCC[N+](C)(C)Cc1ccccc1 |  | 5.63 µM (active)
36 | CCc1ccc(C)nc1 | inactive | 
37 | CCOC(=O)CCC(C)=O | inactive | 
38 | COc1ccccc1C=O | inactive | 
39 | CCCCCC/C=C/CCCCCCCC(=O)O | inactive | 
40 | Cc1ccc(O)cn1 | inactive | 
